Laboratory results from PubChem BioAssay AID1159580 (chemical genetic matrix, 2015).
“And” between values parts separate entries of the source, which are not always exact repeats. Identical values can stand only once. Hit rate of the full screen: of about 5,500 compounds, about 2,000 (36%) were called active. Not shown: some 18% with an inconclusive outcome. No stated cut-off is given here; in the data, active means normalized growth mostly below about 0.91 (no sharp cut-off); inconclusive means no clear call, values can overlap the other calls; inactive means mostly above about 0.92. The list shows a part of the results.

Assay: chemical genetic growth profiling, strain panel (AID 1159580);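 further: tested at 20 µM; growth read once vehicle control cultures reached saturation at 30 °C; 1 = growth at the plate median or of vehicle wells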
Conditions: S. cerevisiae deletion strains, growth OD

Measured: normalized growth

NNC(=O)c1ccncc1
inactive: locus YAL013W, strain DEP1, stronger effect = lower value 1.01 | locus YAL021C, strain ccr4, stronger effect = lower value 1.01 | locus YAL026C, strain drs2, stronger effect = lower value 0.991 | locus YAL030W, strain snc1, stronger effect = lower value 1.03 | locus YBL061C, strain skt5, stronger effect = lower value 1.01 | locus YBR009C, strain hhf1, stronger effect = lower value 0.986 | locus YBR021W, strain FUR4, stronger effect = lower value 1.01 | locus YBR023C, strain chs3, stronger effect = lower value 1.01 | locus YBR171W, strain sec66, stronger effect = lower value 1.02 | locus YBR229C, strain ROT2, stronger effect = lower value 1.01 | locus YBR231C, strain swc5, stronger effect = lower value 1.03 | locus YBR279W, strain paf1, stronger effect = lower value 1.01 | locus YCL011C, strain gbp2, stronger effect = lower value 0.984 | locus YCL016C, strain dcc1, stronger effect = lower value 0.981 | locus YCL029C, strain bik1, stronger effect = lower value 1 | locus YCL061C, strain MRC1, stronger effect = lower value 1.02 | locus YCL069W, strain vba3, stronger effect = lower value 1.02 | locus YCR088W, strain abp1, stronger effect = lower value 1.02 | locus YDL005C, strain med2, stronger effect = lower value 1.01 | locus YDL035C, strain GPR1, stronger effect = lower value 1.01 | locus YDL040C, strain nat1, stronger effect = lower value 1 | locus YDL074C, strain BRE1, stronger effect = lower value 1.03 | locus YDL101C, strain DUN1, stronger effect = lower value 1.01 | locus YDL185W, strain tfp1, stronger effect = lower value 0.991 | locus YDL192W, strain arf1, stronger effect = lower value 0.995 | locus YDR001C, strain nth1, stronger effect = lower value 1.02 | locus YDR069C, strain doa4, stronger effect = lower value 1.02 | locus YDR101C, strain arx1, stronger effect = lower value 0.997 | locus YDR137W, strain rgp1, stronger effect = lower value 0.989 | locus YDR159W, strain sac3, stronger effect = lower value 0.943 | locus YDR162C, strain NBP2, stronger effect = lower value 1.02 | locus YDR195W, strain ref2 1 | locus YDR297W, strain sur2, stronger effect = lower value 1.01 | locus YDR318W, strain mcm21, stronger effect = lower value 0.993 | locus YDR334W, strain swr1, stronger effect = lower value 1.01 | locus YDR335W, strain msn5, stronger effect = lower value 1.01 | locus YDR388W, stronger effect = lower value 0.992 | locus YDR392W, strain spt3, stronger effect = lower value 0.941 | locus YDR502C, strain sam2, stronger effect = lower value 0.993 | locus YEL003W, strain gim4, stronger effect = lower value 1.04 | locus YEL037C, strain rad23, stronger effect = lower value 1.02 | locus YEL061C, strain CIN8 (second series), stronger effect = lower value 1.01 | locus YEL061C, strain CIN8, stronger effect = lower value 1.01 | locus YER015W, strain faa2, stronger effect = lower value 1.01 | locus YER016W, strain bim1, stronger effect = lower value 1 | locus YER110C, stronger effect = lower value 0.988 | locus YER111C, strain swi4, stronger effect = lower value 1.01 | locus YER155C, strain BEM2 (second series), stronger effect = lower value 1.03 | locus YER155C, strain BEM2, stronger effect = lower value 1.01 | locus YER167W, strain BCK2, stronger effect = lower value 1 | locus YFR010W, strain ubp6, stronger effect = lower value 1.02 | locus YGL078C, strain dbp3, stronger effect = lower value 0.992 | locus YGL086W, strain mad1, stronger effect = lower value 1.01 | locus YGL167C, strain pmr1, stronger effect = lower value 1 | locus YGL173C, strain kem1, stronger effect = lower value 1.05 | locus YGL227W, strain vid30, stronger effect = lower value 1.02 | locus YGL240W, strain doc1, stronger effect = lower value 1.02 | locus YGL248W, strain PDE1, stronger effect = lower value 1.01 | locus YGL253W, strain hxk2, stronger effect = lower value 1.01 | locus YGR135W, strain pre9, stronger effect = lower value 0.971 | locus YGR252W, strain gcn5, stronger effect = lower value 0.943 | locus YHR013C, strain ard1, stronger effect = lower value 0.962 | locus YHR027C, strain rpn1, stronger effect = lower value 1.02 | locus YHR030C, strain SLT2, stronger effect = lower value 1 | locus YHR079C, strain IRE1 (second series), stronger effect = lower value 0.998 | locus YHR079C, strain IRE1, stronger effect = lower value 1.01 | locus YHR094C, strain hxt1, stronger effect = lower value 0.989 | locus YHR129C, strain ARP1, stronger effect = lower value 1.01 | locus YHR142W, strain chs7, stronger effect = lower value 1.01 | locus YHR200W, strain rpn10, stronger effect = lower value 1 | locus YIL066C, strain RNR3, stronger effect = lower value 1.02 | locus YIL073C, strain SPO22, stronger effect = lower value 1.01 | locus YIL125W, strain kgd1, stronger effect = lower value 1.01 | locus YIR030C, strain dcg1, stronger effect = lower value 1 | locus YJL092W, strain hpr5, stronger effect = lower value 1.01 | locus YJL095W, strain BCK1 (second series), stronger effect = lower value 1.01 | locus YJL095W, strain BCK1, stronger effect = lower value 1.02 and 0.991 | locus YJL115W, strain asf1, stronger effect = lower value 1.01 | locus YJL129C, strain trk1, stronger effect = lower value 1.02 | locus YJL134W, strain LCB3, stronger effect = lower value 1.01 | locus YJL154C, strain vps35, stronger effect = lower value 1.01 | locus YJL164C, strain tpk1, stronger effect = lower value 0.991 | locus YJL166W, strain qcr8, stronger effect = lower value 1.03 | locus YJL168C, strain set2, stronger effect = lower value 0.992 | locus YJL187C, strain SWE1 (second series), stronger effect = lower value 1.01 | locus YJR043C, strain POL32, stronger effect = lower value 1.01 | locus YJR066W, strain TOR1, stronger effect = lower value 0.932
